This note sets out measurements from PubChem BioAssay.

SMILES strings stand for the structures. Where “and” joins values, the source holds several entries; their conditions need not be identical. Equal values may be shown once. Calls of active or inactive are those of the source.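 Rule for the calls, unless noted: active = compounds whose cell count with miR-34 switched on is under 0.7 times the count with it off; inactive = the rest.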

The nature of assay [1]: Wnt pathway potentiators raising nuclear beta-catenin – imaging, WNT3A-conditioned medium, mouse C2C12, NPC library, primary screen (AID 1117326; in the data active = nuclear beta-catenin stimulation mostly above about 4.2%, no sharp cut-off; inactive = mostly below about 10%). The following applies: stronger effect = higher value.
Assay [2] is described as follows: stimulators of insulin release from INS-1E, primary screen, cell-based, 5 mM glucose, NPC library (AID 1117329;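 active = compound raises insulin release from rat beta cells at 5 mM glucose, no numeric limit stated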). Particulars: rat INS-1E insulin secretion, at 10 µM, stronger effect = higher value.
A short description of assay [3]: growth inhibition of GSK3B-pretreated HCT116 cells – cell-based, CellTiter-Glo, 0.2 to 20 µM (AID 1117336;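 active = compounds lowering colon cancer cell viability after pretreatment blocking the GSK3B kinase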). Particulars: HCT116 viability after GSK3B inhibitor, at 20 µM, stronger effect = higher value. (Cellular ATP, detected with luciferase, serves as a proxy for viable cell number.)
Assay [4] is described as follows: inhibition of endothelial tube formation, primary screen, imaging, VEGF stimulated, CD31 staining, tube area, NPC library (AID 1117340;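 active = compound that reduces growth-factor-driven endothelial tube area in a mixed cell culture, no cutoff stated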). Particulars: VEGF-stimulated ADSC/ECFC co-culture, at 10 µM, stronger effect = higher value.
The nature of assay [5]: GLP1 release stimulators, primary, NCI-H716, NPC library (AID 1117341;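 active = compound raises GLP1 secretion from the human gut endocrine cells, with no numeric limit stated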). The following applies: NCI-H716 cells, at 10 µM, stronger effect = higher value.
The nature of assay [6]: HCT116 colon cancer cell growth inhibition, primary screen, CellTiter-Glo luminescence, NPC library (AID 1117342;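 active = compounds that lower survival of HCT116 colon cancer cells in the luminescence readout, no numeric limit stated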). The following applies: at 20 µM (top of the series).
Assay [7] can be described thus: reduced SW480 viability measured with CellTiter-Glo, NPC library, primary (AID 1117343;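 active = compounds that lower viability of the colon cancer cells in the luminescence readout, with no numeric limit stated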). Particulars: CellTiter-Glo luminescence; at 20 µM (top of the series) unless noted.
A short description of assay [8]: NPC library primary testing for decreased DLD-1 cell viability via CellTiter-Glo (AID 1117346;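 active = compounds that lower survival of DLD-1 colon cancer cells in the luminescence readout, no cutoff given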). Particulars: DLD-1 viability, CellTiter-Glo luminescence; at 20 µM (top of the series).
A short description of assay [9]: EMT-state selective cytotoxicity in co-culture – imaging, PC-3E GFP, TEM4-18 mCherry, primary screen (AID 1345086;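 active = compounds killing one labelled cell type while sparing the other, by normalised counts and ratio limits, not self-fluorescent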;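 for all read-outs here: cells exposed to compound for 72 h before imaging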;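 for red/green cell ratio (normalised): normalised mesenchymal count divided by normalised epithelial count so high means epithelial killing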). Particulars: PC-3E GFP / TEM4-18 mCherry co-culture, imaging cell counts, at 1 µM; for red/green cell ratio (normalised): actives lie on both sides, counts scaled to control wells, 1 = unselective.
Assay [10] is described as follows: viability loss with induced miR-34 in A549 – imaging, A549 dox-inducible miR-34, nuclei and caspase counts, primary screen (AID 1347080). Particulars: A549 miR-34 inducible, Hoechst nuclei count, 48 h.
Assay [11] deals with NAD(+) hydrolase SARM1 (Homo sapiens) (UniProt Q6SZW1). Nature of the assay: blocking NAD cleavage by SARM1 SAM-TIR – cell lysate, NAD-Glo luminescence (AID 1508614;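 active = compound whose remaining NAD level is above about 45 nM, limit read from the data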;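 note: higher remaining NAD means stronger inhibition of SARM1 NADase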). Particulars: SAM-TIR HEK293T lysate NADase, at 1 µM, stronger effect = higher value.
A short description of assay [12]: MELAS cybrid and Rieske KO viability enhancers – cell-based, MELAS cybrids, Rieske KO mouse fibroblasts, CellTiter-Glo, primary screen (AID 1508586;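 active = mean z-score across replicates of 1.96 or higher in either the MELAS or the Rieske mutant cell line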;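 note: z relative to plate mean and SD of compound and empty wells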). The following applies: low glucose.
The nature of assay [13]: compounds altering viability of human ES cells (AID 493140; call rule not given here;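 note: cells exposed to compounds for four days before counting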). The following applies: human embryonic stem cell survival screen; stronger effect = higher value.
A short description of assay [14]: P. berghei load reduction in hepatocytes – cell-based, HepG2, luciferase luminescence, HepG2 viability, primary screen (AID 624349; in the data active = parasite load remaining mostly below about 12%, no sharp cut-off; inactive = mostly above about 10%;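 note: 100% = mean of DMSO negative control wells on the same plate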). The following applies: P. berghei liver stage in HepG2, luciferase luminescence, concentration not given here; parasite load remaining: stronger effect = lower value; viability: measured here: HepG2 viability without parasites.
Setting [15] is: measured here: epithelial PC-3E GFP cell survival.
The mark [16] stands for this setting: measured here: mesenchymal TEM4-18 mCherry cell survival.
[17] abbreviates: stronger effect = lower value, cell number ratio, induced over uninduced.
The mark [18] stands for this setting: measured here: relative caspase fold change +Dox/-Dox.
The mark [19] stands for this setting: measured here: total cells with miR-34 induction, stronger effect = lower value.
Where [20] appears, read: measured here: total cells without miR-34 induction.
Where [21] appears, read: MELAS cybrid survival, CellTiter-Glo 48 h, stronger effect = higher value.
[22] abbreviates: Rieske KO mouse fibroblast survival, CellTiter-Glo 72 h.

Sequence of NAD(+) hydrolase SARM1 (Homo sapiens) (Q6SZW1 whole entry, looked up): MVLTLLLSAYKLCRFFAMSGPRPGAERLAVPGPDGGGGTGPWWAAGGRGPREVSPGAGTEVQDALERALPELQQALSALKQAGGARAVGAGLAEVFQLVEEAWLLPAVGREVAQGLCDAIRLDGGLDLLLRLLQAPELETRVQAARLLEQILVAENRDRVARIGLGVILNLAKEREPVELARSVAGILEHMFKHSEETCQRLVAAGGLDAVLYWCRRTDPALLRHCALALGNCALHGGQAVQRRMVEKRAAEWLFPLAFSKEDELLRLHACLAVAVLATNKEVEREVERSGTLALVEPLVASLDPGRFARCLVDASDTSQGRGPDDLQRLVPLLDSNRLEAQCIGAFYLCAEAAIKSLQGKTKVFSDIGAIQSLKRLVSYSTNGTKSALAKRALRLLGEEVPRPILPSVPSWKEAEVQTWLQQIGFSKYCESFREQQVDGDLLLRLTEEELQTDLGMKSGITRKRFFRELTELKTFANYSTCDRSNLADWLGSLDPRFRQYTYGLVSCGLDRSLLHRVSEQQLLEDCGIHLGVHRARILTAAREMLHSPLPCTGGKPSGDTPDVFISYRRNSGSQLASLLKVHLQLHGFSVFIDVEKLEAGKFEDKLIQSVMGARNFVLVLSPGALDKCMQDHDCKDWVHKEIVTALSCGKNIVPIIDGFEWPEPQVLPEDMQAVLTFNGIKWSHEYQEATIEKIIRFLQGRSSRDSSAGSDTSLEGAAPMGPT

For the compound `O=[N+]([O-])c1ccc(O)c2ncccc12`, the nuclear beta-catenin stimulation was 45.6% (active) in assay [1] (at 10 µM) and 1.9% in assay [1] (stimulation, at 2 µM). Moreover, the insulin secretion stimulation in [2] is -1.1% (inactive). Further, the viability decrease in [3] is 95.8% (active). Also, the tube area decrease in assay [4] was 102% (active). In assay [5], the GLP1 secretion stimulation was -11.4% (inactive). Also, the inhibition of viability in assay [6] was 76.5% (active). The values for the viability decrease (inhibition) in assay [7] and in [8] were 112% (active) and 80.7% (active), respectively. Besides, the red/green cell ratio (normalised) in assay [9] was 0.89 (inactive). Also, the normalised cell number in assay [9] (setting [15]) worked out at 1.07; in assay [9] (setting [16]) it was 0.95. Further, the fold change was 0.979 (inactive) in assay [10] (setting [17]) and 0.972 in assay [10] (setting [18]). The cell count in [10] (setting [19]) amounted to 2410; in [10] (setting [20]), 2460. The remaining NAD in [11] is 10 nM (inactive).
As for `CC(S)C(=O)NCC(=O)O` (configuration not stated), the nuclear beta-catenin stimulation is -0.5% (inactive) in [1] (at 10 µM) and 0.7% in assay [1] (stimulation, at 2 µM). Also, the insulin secretion stimulation in [2] was -0.8% (inactive). The viability decrease in assay [3] was -7.03% (inactive). Moreover, the tube area decrease in assay [4] is 17.7% (inactive). Moreover, the GLP1 secretion stimulation in assay [5] is -1.7% (inactive). Also, the inhibition of viability in assay [6] was -7.95% (inactive). Further, the viability decrease (inhibition) in assay [7] was 46.8% (inactive); in [8], 0.37% (inactive). Moreover, in assay [9], the red/green cell ratio (normalised) was 0.9 (inactive). Also, the normalised cell number was 1.06 in assay [9] (setting [15]) and 0.94 in assay [9] (setting [16]). Besides, the fold change is 0.956 (inactive) and 0.886 (inactive) in assay [10] (setting [17]); 0.809 and 0.891 in assay [10] (setting [18]). In addition, the cell count in [10] (setting [19]) was 8410 and 8420; in assay [10] (setting [20]) it was 8800 and 9500. Further, the z-score in [12] (setting [21]) is -0.286 (inactive); in assay [12] (setting [22]), 0.558. Moreover, the remaining NAD in assay [11] is 10 nM (inactive).
As for `CC(=O)NCCCS(=O)(=O)O`, the nuclear beta-catenin stimulation in assay [1] (at 10 µM) was -1.9% (inactive); in [1] (stimulation, at 2 µM), -0.8%. Further, in [2], the insulin secretion stimulation is -0.1% (inactive). For the same compound, the viability decrease in assay [3] is -7.6% (inactive). For the same compound, the tube area decrease in assay [4] was 3.7% (inactive). In assay [5], the GLP1 secretion stimulation is -1.3% (inactive). Moreover, the inhibition of viability in [6] is 1.8% (inactive). Moreover, the figures for the viability decrease (inhibition) in [7] and in assay [8] were 4.2% (inactive) and -2% (inactive), respectively. Moreover, the red/green cell ratio (normalised) in assay [9] was 0.97 (inactive). Further, the normalised cell number stood at 1 in [9] (setting [15]) and 0.97 in assay [9] (setting [16]). Further, the fold change in [10] (setting [17]) is 0.904 (inactive); in assay [10] (setting [18]) it was 0.789. The cell count in [10] (setting [19]) turned out to be 8720; in assay [10] (setting [20]), 9650. For the same compound, the z-score was -0.172 (inactive) in assay [12] (setting [21]) and 0.0861 in [12] (setting [22]). Further, the remaining NAD in assay [11] is 10 nM (inactive).
With `CNCCCC1c2ccccc2C=Cc2ccccc21`, in [13], the survival was 0.667 (inactive). Further, the parasite load remaining in assay [14] was 64.9% (inactive) and 67.7% (inactive). The viability in assay [14] is 77.6% and 100%. For the same compound, the nuclear beta-catenin stimulation in assay [1] (at 10 µM) was 2% (inactive); in assay [1] (stimulation, at 2 µM), 0.5%. Also, the insulin secretion stimulation in assay [2] was 1.7% (inactive). The viability decrease in assay [3] was -46.9% (inactive). Also, in assay [4], the tube area decrease is 40.6% (active). Besides, the GLP1 secretion stimulation in assay [5] was 6.8% (inactive). Also, the inhibition of viability in [6] is 39.3% (inactive). Further, the viability decrease (inhibition) was 87.8% (active) in assay [7] and 30.3% (inactive) in [8]. Besides, the red/green cell ratio (normalised) in [9] was 1.06 (inactive). For the same compound, the normalised cell number worked out at 0.98 in assay [9] (setting [15]) and 1.04 in [9] (setting [16]). For the same compound, the fold change in assay [10] (setting [17]) is 1.12 (inactive) and 0.946 (inactive) and 0.93 (inactive); in assay [10] (setting [18]), 1.27 and 1.04 and 5.53. Besides, the cell count is 6500 and 6350 and 11800 in assay [10] (setting [19]); 5820 and 6720 and 12700 in assay [10] (setting [20]). For the same compound, the z-score is -0.141 (inactive) in assay [12] (setting [21]) and -0.441 in assay [12] (setting [22]). For the same compound, the remaining NAD in [11] is 10 nM (inactive).

What is called viability is the share of living cells, or the viability signal relative to a control.
